One assay has as its system HACAT. Nature of the assay: qHTS assay to identify novel small-molecules to repurpose for Merkel cell carcinoma treatment (AID 1296009). Note: nearly all actives have a fitted effect of over 60% in size. The conditions noted are these: MCC and control cell lines, CellTiter-Glo viability, 72 h; at 44.8 µM (top of the series) unless noted. Summed up:
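Dose-response viability screen; 72 hr exposure at 37 degree celsius; CellTiter-Glo added, 10 min room temperature, luminescence read; RLUs scaled between no-cell and DMSO wells.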
Background: qHTS replaces the single test concentration by a dilution series.

The test system of the next assay is C33A. Nature of the assay: Primary qHTS to identify gynecologic anti-cancer compounds using libraries of approved drugs and bioactive compounds (AID 1345084). For activity change, negative = cytotoxicity: % is set by controls: 0 for no effect and ±100 for the full control effect. Note: nearly all actives have a fitted effect of over 55% in size. Note: potency is the fitted concentration of half-maximal effect. The settings on record: Gynecologic cancer cell panel viability, ATPlite luminescence, 48 h; series mostly up to 57.5 µM. An outline of the steps: (§1)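 Cell viability after 48 h drug treatment, ATPlite luminescence readout; five doses.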

Another assay has as its system CAOV3. The description is as above. The settings on record: Gynecologic cancer cell panel viability, ATPlite luminescence, 48 h; series mostly up to 57.5 µM. Summed up: as §1
In general terms: ATP-based viability assays read luminescence as a measure of living cells.

The test system of a further assay is CASKI. Described as above. The conditions noted are these: Gynecologic cancer cell panel viability, ATPlite luminescence, 48 h; series mostly up to 57.5 µM. An outline of the steps:
as §1

The test system of a further assay is Es-2. Described as above. The conditions noted are these: Gynecologic cancer cell panel viability, ATPlite luminescence, 48 h; series mostly up to 57.5 µM. An outline of the steps: as §1
The test system of another assay is HeLa. The description is as above. The settings on record: Gynecologic cancer cell panel viability, ATPlite luminescence, 48 h; series mostly up to 57.5 µM. An outline of the steps:
as §1

Another assay relates to JEG-3. Described as above. The conditions noted are these: Gynecologic cancer cell panel viability, ATPlite luminescence, 48 h; series mostly up to 57.5 µM. Summed up:
as §1

A further assay concerns OV90. The assay is described as above. The conditions noted are these: Gynecologic cancer cell panel viability, ATPlite luminescence, 48 h; series mostly up to 57.5 µM. An outline of the steps:
as §1

A further assay concerns PA-1. The description is as above. The settings on record: Gynecologic cancer cell panel viability, ATPlite luminescence, 48 h; series mostly up to 57.5 µM. An outline of the steps: as §1
The test system of the next assay is SKOV3. The description is as above. The settings on record: Gynecologic cancer cell panel viability, ATPlite luminescence, 48 h; series mostly up to 57.5 µM. Summed up: as §1
A further assay relates to Tov-21-G. Described as above. The settings on record: Gynecologic cancer cell panel viability, ATPlite luminescence, 48 h; series mostly up to 57.5 µM. Summed up:
as §1

The next assay deals with Tov112D. The description is as above. The conditions noted are these: Gynecologic cancer cell panel viability, ATPlite luminescence, 48 h; series mostly up to 57.5 µM. An outline of the steps:
as §1

The test system of a further assay is Hek293T. The description is as above. The conditions noted are these: Gynecologic cancer cell panel viability, ATPlite luminescence, 48 h, control line for the selectivity index; series mostly up to 57.5 µM. Summed up: as §1

Records with an inconclusive call do not appear. A number with no mark means an inactive call. Active and inactive are the calls of the source. Calls come from the whole dose curve; as a rule, active = well fitted curve in the direction sought with a large enough effect; inconclusive = small, poorly fitted or top-dose-only effect, or another doubt; inactive = no such curve, though single readings can be large; an effect the other way counts as inactive or inconclusive. *1 amine or outer side, *2 acyl side, *3 side chain or, on linkers, in order; H or OH if unused. Where a SMILES comes first, the peptide text is derived from it. [ ]: non-standard residue; d: D form. The star is where a group is joined. ξ: configuration not given here. X9 = CCC(C)(N*)C(=O)C1CC[C@@H](C(=O)N[C@@H](Cc2ccccc2)C(=O)NCC(=O)O)N1; X8 = O=C([C@@H]1CC(O)CN1[*:1])[*:2]; aIle = CC[C@@H](C)[C@H](N)C(=O)O; AMC = Cc1cc(=O)oc2cc(N*)ccc12; Thr(3ξ) = CC(O)[C@H](N)C(=O)O; Cbz = O=C(OCc1ccccc1)*; ξIva = CCC(C)(N)C(=O)O; Aib = CC(C)(N)C(=O)O

Take `COC(=O)C1=COC(O[C@@H]2O[C@H](COC(=O)/C=C/c3ccc(O)cc3)[C@@H](O)[C@H](O)[C@H]2O)C2C(CO)=CCC12` (stereo not given in full): the outcome in the assay with HACAT was “inactive [at 17.4 µM]”. Besides, the Potency entry in the assay on C33A, with CAOV3, in the assay with Es-2, with HeLa, in the assay on JEG-3 and in the assay on OV90 was “inactive” throughout. Further, the Potency result in the assay with PA-1, with SKOV3, with Tov-21-G and in the assay on Tov112D was “inactive” in each case. For the same compound, the result with CASKI was inactive.
`C=C(C(=O)O)[C@@H]1CC[C@@]2(C)CCC[C@@](C)(O)[C@@H]2C1`: the outcome in the assay on HACAT and with CASKI was inactive. In addition, the Potency entry in the assay with C33A, in the assay with Es-2, in the assay with HeLa, in the assay with Hek293T, with JEG-3 and in the assay on OV90 was “inactive” in each case. For the same compound, the Potency entry with PA-1, in the assay on SKOV3, with Tov-21-G and with Tov112D was “inactive” throughout.
On to `CC(=O)OC(C)(C)/C=C/C(=O)[C@](C)(O)C1[C@H](O)C[C@@]2(C)[C@@H]3CC=C4[C@@H](C[C@H](O[C@@H]5O[C@H](CO)[C@@H](O)[C@H](O)[C@H]5O)C(=O)C4(C)C)[C@]3(C)C(=O)C[C@]12C` (stereo not given in full), for which the outcome with HACAT was “inactive [at 17.4 µM]”. In addition, the Potency result in the assay on C33A, in the assay on Es-2, with HeLa, in the assay on Hek293T, in the assay on JEG-3 and in the assay with OV90 was “inactive” in each case. The Potency result in the assay on PA-1, in the assay with SKOV3, with Tov-21-G and in the assay on Tov112D was “inactive” throughout. Also, the compound was called inactive with CASKI.
In the case of `CC1(C)CCC[C@]2(C)C1CC=C(CO)[C@H]2CC/C(=C/CO)CO` (stereo not given in full), the compound was classed as inactive in the assay on HACAT and in the assay on CASKI. In addition, the Potency entry with C33A, in the assay with Es-2, in the assay with HeLa, in the assay on Hek293T, in the assay with JEG-3 and with OV90 was “inactive” in each case. In addition, the Potency result with PA-1, with SKOV3, with Tov-21-G and with Tov112D was “inactive” each time.
For the compound `C=C1C(=O)O[C@@H]2/C=C(\C)CC/C=C(\C(=O)O[C@@H]3O[C@H](CO)[C@@H](O)[C@H](O)[C@H]3O)CC[C@@H]12`, the outcome in the assay on HACAT was “inactive [at 17.4 µM]”. In addition, the Potency result with C33A, in the assay with CAOV3, with Es-2, in the assay on HeLa, with JEG-3 and in the assay on OV90 was “inactive” in each case. In addition, the Potency entry with PA-1, in the assay on SKOV3, in the assay on Tov-21-G and with Tov112D was “inactive” throughout.
With `CCOc1ccc(-c2nn3ncccc3c2-c2ccc(S(C)(=O)=O)cc2)cc1`, the result in the assay with HACAT and in the assay on CASKI was inactive. The Potency result in the assay on C33A, with CAOV3, with Es-2, with HeLa, in the assay on Hek293T and with OV90 was “inactive” throughout. For the same compound, the Potency result in the assay with PA-1, with SKOV3, with Tov-21-G and in the assay on Tov112D was “inactive” in each case.
Take `Cc1ncc(NC(=O)c2ccc(CN3CCN(C)CC3)c(C(F)(F)F)c2)cc1Nc1nccc(-c2cccnc2)n1`: the result with HACAT and in the assay with CASKI was inactive. The Potency entry in the assay on C33A, in the assay with CAOV3, in the assay on Es-2, in the assay on HeLa, with Hek293T and in the assay with JEG-3 was “inactive” in each case. The Potency entry with PA-1, in the assay on SKOV3, in the assay on Tov-21-G and in the assay on Tov112D was “inactive” throughout.
Turning to `C=CC(C)(C)C12Nc3c(ccc4c3OC(C)(C)C=C4)C1(O)CC1C(=O)N3CCCC3C(=O)N12` (stereo not given), the outcome in the assay on HACAT was “inactive [at 17.4 µM]”. Also, the Potency result with C33A, in the assay with Es-2, with HeLa, in the assay with Hek293T, in the assay on JEG-3 and in the assay on OV90 was “inactive” throughout. The Potency result with PA-1, with SKOV3, in the assay on Tov-21-G and in the assay on Tov112D was “inactive” throughout. Moreover, in the assay on CASKI, the compound was called inactive.
As to `CC(=O)OC12CC(C)C(OC(=O)c3ccccc3)C1/C=C(/C)C(OC(=O)c1ccccc1)CC(=O)C(C)(C)/C=C/C(C)C2=O` (stereo not given), the outcome with HACAT was “inactive [at 17.4 µM]”. In addition, the Potency result with C33A, in the assay with CAOV3, in the assay with HeLa, in the assay with Hek293T, with OV90 and in the assay with PA-1 was “inactive” throughout. In addition, the Potency entry with SKOV3, in the assay on Tov-21-G and in the assay with Tov112D was “inactive” in each case. For the same compound, the call in the assay with CASKI was inactive. The Potency in the assay on Es-2 is 2820 nM (active).
Consider `CC(=O)O[C@@H]1C(O)C[C@@]2(C)C(CC[C@@H](C)C23Cc2c(O)cc4c(c2O3)CNC4=O)C1(C)C` (stereo not given in full), for which the outcome with HACAT is “inactive [at 17.4 µM]”. Besides, the Potency result with C33A, in the assay on CAOV3, with Es-2, in the assay with Hek293T, in the assay with JEG-3 and in the assay with OV90 was “inactive” throughout. Besides, the Potency result in the assay with PA-1, in the assay with Tov-21-G and with Tov112D was “inactive” in each case. Further, in the assay on CASKI, the outcome was inactive.
For `Cc1cc(=O)oc2cc(NC(=O)[C@H](CCC(=O)O)NC(=O)[C@H](CC(C)C)NC(=O)[C@H](CC(C)C)NC(=O)OCc3ccccc3)ccc12` (Cbz-Leu-Leu-Glu-{AMC}), the result in the assay on HACAT and in the assay with CASKI was inactive. Further, the Potency result with C33A, in the assay on Es-2, in the assay on HeLa, in the assay with Hek293T, in the assay on JEG-3 and with OV90 was “inactive” in each case. In addition, the Potency entry with PA-1, with SKOV3, with Tov-21-G and in the assay with Tov112D was “inactive” in each case.
In the case of `CC(C)CC(c1c(O)c(C=O)c(O)c(C=O)c1O)C1CCC(C)(O)C2CC(C(C)(C)O)CCC12C` (stereo not given), the outcome with HACAT is “inactive [at 17.4 µM]”. For the same compound, the Potency result in the assay on C33A, with Es-2, in the assay with HeLa, in the assay on Hek293T, with JEG-3 and in the assay on OV90 was “inactive” each time. Also, the Potency entry in the assay on PA-1, with SKOV3, in the assay with Tov-21-G and with Tov112D was “inactive” each time. In the assay on CASKI, the call was inactive.
In the case of `CC[C@@H](C)[C@H](NC(=O)C(C)(C)NC(=O)[C@H](CCC(N)=O)NC(=O)C(C)(CC)NC(=O)[C@H](Cc1c[nH]c2ccccc12)NC(C)=O)C(=O)N[C@H](C(=O)NC(C)(C)C(=O)N[C@@H](CC(C)C)C(=O)NC(C)(C)C(=O)N1CCC[C@H]1C(=O)N[C@@H](CCC(N)=O)C(=O)NC(C)(C)C(=O)N1CC(O)C[C@H]1C(=O)NC(C)(CC)C(=O)C1CC[C@@H](C(=O)N[C@@H](Cc2ccccc2)C(=O)NCC(=O)O)N1)C(C)O` (stereo not given in full) (Ac-W[ξIva]Q[Aib][aIle][Thr(3ξ)][Aib]L[Aib]PQ[Aib][X8]-X9), the outcome in the assay with HACAT was “inactive; activator [at 4.96 µM]”. The activity change, negative = cytotoxicity with C33A is -11% [at 6.55 µM]; in the assay with CAOV3 it was -26.3% [at 6.55 µM]; in the assay with Es-2, 1.15% [at 6.55 µM]; in the assay on HeLa, -27.1% [at 6.55 µM]; with Hek293T, -15.3% [at 6.55 µM]; in the assay with OV90, -20.1% [at 6.55 µM]. The activity change, negative = cytotoxicity was -32% [at 6.55 µM] in the assay on PA-1, -9.13% [at 6.55 µM] in the assay with SKOV3, -16.8% [at 6.55 µM] with Tov-21-G and -24.7% [at 6.55 µM] in the assay on Tov112D.
For the compound `CC(O)C1CCC2C3CCC4CC(OC5OC(C(=O)O)C(O)C(O)C5O)CCC4(C)C3CCC12C` (stereo not given), the call with HACAT and in the assay with CASKI was inactive. Also, the Potency result with C33A, with Es-2, with HeLa, in the assay on Hek293T, in the assay on JEG-3 and in the assay on OV90 was “inactive” throughout. Besides, the Potency entry in the assay with PA-1, in the assay with SKOV3, in the assay on Tov-21-G and in the assay on Tov112D was “inactive” in each case.

The record behind these values is PubChem BioAssay (NCATS).
